PfHsp40 yeast – restores yeast growth despite PfHsp40 toxicity | AID 504582 | growth rescue, % at 12.5 µM | S. cerevisiae expressing PfHsp40, growth rescue, ATP luminescence | 0.68% of 340,000 active; in the data active = growth rescue above about 28%, passing the limit was not always enough;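 note: yeast W303a lacking pdr1 and pdr3 grown in galactose medium; growth measured after three days at 30 °C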
BJeLR viability – kills HRASV12-expressing BJeLR cells. 0.17% of 300,000 active. AID 1554. BJeLR (HRASV12) viability, CellTiter-Glo ATP luminescence, 48 h. inhibition, % (test concentration not listed); in the data active = inhibition above about 50%
RN4220 kill – S. aureus RN4220 growth inhibition. OD600, 16 h. inhibition, % (test concentration not listed). 0.33% of 330,000 active. AID 1259311; in the data active = inhibition above about 85%;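 note: plate controls were untreated cells for no effect and reference antibiotic for full effect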
CCHF vOTU inh-1 – blocks the CCHF virus ovarian tumor domain protease; CCHFV vOTU protease, Pep-AMC fluorescence; inhibition, % at 11.5 µM; 0.55% of 370,000 active; note: 0% = vehicle wells with enzyme and 100% = no enzyme wells
Sa ugtP lethal – kills S. aureus RN4220 lacking UgtP; S. aureus RN4220 ugtP deletion, OD600 growth, 16 h; growth inhibition, % (concentration not given with the values); 0.54% of 330,000 active; AID 1259309; in the data active = growth inhibition above about 68%;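 note: plate controls were untreated wells for no effect and antibiotic for full effect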
CCHF vOTU inh-2 – confirmation of CCHF virus vOTU protease inhibitors | shares compounds with CCHF vOTU inh-1 | Recombinant CCHFV vOTU, Pep-AMC fluorescence | inhibition, % at 11.5 µM | 17% of 1,900 active | AID 686976
Starred values were filed as active, the others as inactive; x = no result given. Only some compounds are listed: those with a hit (about 1.6% of all), similar ones and a draw of the others. Cut-off read from the data, not from the text of the source, unless noted: active = inhibition above about 30%; inactive = the rest.

SMILES | PfHsp40 yeast | BJeLR viability | RN4220 kill | CCHF vOTU inh-1 | Sa ugtP lethal | CCHF vOTU inh-2
CCC(/C=C1\Sc2ccc(OC)cc2N1CC)=C\c1sc2ccc(OC)cc2[n+]1CCCS(=O)(=O)[O-] | 1 | 33 | 36 | -9 | -18 | x
CCOC(=O)C1=NN(C(=O)c2ccc(OC)cc2)C(O)(c2ccc(Cl)cc2)C1 (stereo not drawn) | 1 | 3 | 4 | 10 | -13 | x
COC(=O)C1=C(c2cccc(OCc3ccccc3)c2)CC2CCC1N2C(=O)NCc1ccc2[nH]ccc2c1 (stereo not drawn) | x | x | -4 | x | 5 | x
Cc1ccccc1CN1CC2CC(c3cn[nH]c3-c3ccc(F)cc3)N3CCC[C@@]23C1=O (stereo partly drawn) | x | x | 4 | x | 3 | x
COc1cc(C=Nn2c(-c3cc(-c4ccccc4)n[nH]3)n[nH]c2=S)ccc1OC(C)=O | x | x | x | 30* | x | -12
CC1CCCC(C)N1N=Cc1cccc([N+](=O)[O-])c1 (stereo not drawn) | x | x | 6 | x | 7 | x
COc1ccccc1C=CC1=NC(=CC=Cc2ccccc2)C(=O)O1 | x | x | 13 | x | 4 | x
CCOc1ccc(CC2S/C(=N/N=Cc3ccco3)NC2=O)cc1 (stereo not drawn) | x | x | 4 | x | 1 | x
O=C(NN=CCCc1ccccc1)C1CCCCC1 | x | x | 7 | x | -4 | x
CN1CC[C@]2(CCN3CCc4c(oc5ccccc45)C3C2)N(C)C1=O (stereo partly drawn) | x | x | 3 | x | 13 | x
Cc1ccccc1C=NNC(=O)Cn1nnc(N)n1 | x | x | 7 | x | -1 | x
COc1ccc(OC)c(S(=O)(=O)N2CCC3(CC2)OCCN3S(=O)(=O)c2ccccc2)c1 | 1 | 4 | 2 | 34* | 9 | -10
CCN(C(=O)CCc1cn(CC)c2ccccc12)c1ccc(Oc2cccnc2)cc1 | x | x | x | 31* | x | -3
O=C(N/N=C/c1ccc(-c2cccc([N+](=O)[O-])c2)o1)c1ccccc1O | 2 | 5 | x | -4 | x | x
Cc1ccccc1NC(=O)Cc1nc(COC(=O)c2cc([N+](=O)[O-])ccc2NCCO)cs1 | 15 | -8 | 0 | 30* | 6 | -3
CSC1=N/C(=C\c2cccnc2)C(=O)N1c1ccccc1 | -2 | 7 | 6 | -3 | 6 | x
Oc1ccc(N=Cc2ccc(OCc3ccccc3)cc2)cc1 | 2 | -2 | 5 | 94* | 12 | 67*
CS(=O)(=O)N(Cc1ccccc1)c1ccc(C(=O)NCC2CCCO2)cc1 (stereo not drawn) | -1 | 1 | 1 | 35* | -5 | -6
COC1=C(Nc2ccc(C)cc2)C(=O)c2ccccc2C1=O | 2 | -9 | 32 | 55* | 24 | -9
CN(c1ccccc1)c1ccc(/C=C(\CCC(=O)O)c2nc3ccccc3s2)cc1[N+](=O)[O-] | 0 | -13 | 26 | 36* | 51 | 29
COc1cccc(C=NNC(=S)Nc2cccc(S(=O)(=O)N(C)C)c2)c1 | x | x | 5 | x | 9 | x
CC(C)CCOP(=O)(c1ccc(N(C)C)cc1)C(O)c1ccc(Cl)cc1Cl (stereo not drawn) | 3 | -3 | -1 | 41* | -24 | 1
COc1cccc(/C=N/Nc2nnc(C)n2N)c1OCc1ccccc1Cl | -2 | 5 | x | 75* | x | -7
CN1C(=O)CC(N2CCC(C(N)=O)(N3CCCCC3)CC2)C1=O (stereo not drawn) | 1 | -2 | -3 | 0 | -4 | x
O=C1N=C(N2C=CC(=C3C=CNC=C3)C=C2)/C(=C/N=NC(=O)c2ccccc2)S1 | -1 | 6 | 2 | 41* | -2 | -4
SMILES | PfHsp40 yeast | BJeLR viability | RN4220 kill | CCHF vOTU inh-1 | Sa ugtP lethal | CCHF vOTU inh-2
CCC(C)(C)C1CCc2c(sc(NC(=O)c3ccccc3C(=O)O)c2C#N)C1 (stereo not drawn) | 18 | 10 | -1 | 35* | 28 | 24
O=C(NN=Cc1ccc(OCC2COCCO2)cc1)c1ccc(Br)cc1 (stereo not drawn) | x | x | 8 | x | 4 | x
CC(C)Oc1nc(-c2ccc(Cl)cc2)nc2ccccc12 | 1 | 6 | -6 | 3 | 71 | x
O=C(Nc1c(-c2ccc3c(c2)OCO3)[nH][nH]c1=O)c1ccccc1 | x | x | x | 42* | x | -6
CC(C)c1ccc(CNc2cc(N3CCCC3)ccc2[N+](=O)[O-])cc1 | 2 | -5 | 7 | -11 | 1 | x
CC1(C)C=C2C(=NN(c3ccccc3)C(N)=C2C#N)CO1 | -1 | -15 | x | 50* | x | 100*
COc1cc(C=C2C(=O)NN(c3ccccc3)C2=O)cc([N+](=O)[O-])c1O | x | x | 1 | x | -6 | x
Nc1cccc2cnccc12 | -1 | x | 2 | 48* | 8 | -16
CCC(Sc1nc2ccsc2c(=O)n1Cc1ccc(C(=O)O)cc1)C(=O)Nc1ccc(C)c(Cl)c1 (stereo not drawn) | 0 | -8 | 10 | 31* | -6 | 8
O=C(N/N=C/c1cc(Br)ccc1O)c1cccc(N2CCCC2=O)c1 | 1 | 4 | x | 32* | x | -15
O=C(O)CC1S/C(=N/N=C/c2ccc(-c3ccc(Cl)cc3[N+](=O)[O-])o2)NC1=O (stereo not drawn) | 1 | -16 | x | 36* | x | 15
CCCCCCCCN1C(=O)[C@@H](CC(=O)N2CCN(C(=O)C3CC3)CC2)C[C@@]2(C(=O)OC)C1=C[C@H](C(C)(C)C)O[C@@H]2C | x | x | x | 38* | x | 29
COc1ccc(N2C(=O)C(Cl)=C(Nc3ccccc3OC)C2=O)cc1 | 3 | -6 | 5 | 36* | 6 | -5
Cc1ccc(S(=O)(=O)N(C)c2c(C)ccc(S(=O)(=O)N3CCN(C=O)CC3)c2C)cc1 | 1 | -4 | 7 | -10 | -3 | x
CCCCCCN1C[C@H](O)[C@@H](n2cc(-c3ccc(F)cc3)nn2)C[C@@H]1c1ccccc1 | x | x | x | 33* | x | -9
CCC(=O)N(CCC(c1ccccc1)c1ccco1)Cc1cccs1 (stereo not drawn) | -1 | -2 | -1 | 34* | 17 | -10
Cc1cc(=O)[nH]c(NN=Cc2ccc(Br)s2)n1 | x | x | -2 | x | -6 | x
OCC1=CC(O)C2C=COC(OC3OC(CO)C(O)C(O)C3O)C12 (stereo not drawn) | x | x | 5 | x | 1 | x
CN1CCc2cc3c(cc2C1C1OC(=O)c2c1ccc1c2OCO1)OCO3 (stereo not drawn) | x | x | 6 | x | -1 | x
O=S(=O)(O)c1cc(O)c2c(O)c(N=Nc3cc(Cl)ccc3O)c(S(=O)(=O)O)cc2c1 | 16 | 21 | 0 | x | 8 | x
CCOC(=O)N1C2=NC(C(=O)OC)=C(C(=O)OC)C3Nc4ccccc4[C@]23CC1C(=O)OC (stereo partly drawn) | x | x | 2 | x | -1 | x
COc1ccc2c(c1)oc(=O)c1ccccc12 | 1 | 7 | 0 | -72 | 8 | x
CCCCCCCCN1C(=O)[C@@H](CC(=O)NCCC(C)C)C[C@@]2(C(=O)OC)C1=C[C@H](COCc1ccccc1)O[C@@H]2C | x | x | x | 30* | x | 10
CC(=NNC(=O)c1ccncc1)c1cc2ccccc2oc1=O | x | x | 5 | x | 3 | x
